{"source": "the supplement of paper PMC11624193", "about": "“Coupling cellular drug-target engagement to downstream pharmacology with CeTEAM” (Nature Communications, 2024)", "note": "Structures can show the parent of a compound that is named as a salt. Values without a mark were called inactive.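 The calls were made as follows: active = log2 fold change beyond 2 SD from the library mean after excluding viability outliers; inactive = within 2 SD.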", "data": [{"target": "PARP1 L713F-nLuc biosensor (HCT116) (UniProt P09874)", "sequence (P09874 whole entry L713F, looked up)": "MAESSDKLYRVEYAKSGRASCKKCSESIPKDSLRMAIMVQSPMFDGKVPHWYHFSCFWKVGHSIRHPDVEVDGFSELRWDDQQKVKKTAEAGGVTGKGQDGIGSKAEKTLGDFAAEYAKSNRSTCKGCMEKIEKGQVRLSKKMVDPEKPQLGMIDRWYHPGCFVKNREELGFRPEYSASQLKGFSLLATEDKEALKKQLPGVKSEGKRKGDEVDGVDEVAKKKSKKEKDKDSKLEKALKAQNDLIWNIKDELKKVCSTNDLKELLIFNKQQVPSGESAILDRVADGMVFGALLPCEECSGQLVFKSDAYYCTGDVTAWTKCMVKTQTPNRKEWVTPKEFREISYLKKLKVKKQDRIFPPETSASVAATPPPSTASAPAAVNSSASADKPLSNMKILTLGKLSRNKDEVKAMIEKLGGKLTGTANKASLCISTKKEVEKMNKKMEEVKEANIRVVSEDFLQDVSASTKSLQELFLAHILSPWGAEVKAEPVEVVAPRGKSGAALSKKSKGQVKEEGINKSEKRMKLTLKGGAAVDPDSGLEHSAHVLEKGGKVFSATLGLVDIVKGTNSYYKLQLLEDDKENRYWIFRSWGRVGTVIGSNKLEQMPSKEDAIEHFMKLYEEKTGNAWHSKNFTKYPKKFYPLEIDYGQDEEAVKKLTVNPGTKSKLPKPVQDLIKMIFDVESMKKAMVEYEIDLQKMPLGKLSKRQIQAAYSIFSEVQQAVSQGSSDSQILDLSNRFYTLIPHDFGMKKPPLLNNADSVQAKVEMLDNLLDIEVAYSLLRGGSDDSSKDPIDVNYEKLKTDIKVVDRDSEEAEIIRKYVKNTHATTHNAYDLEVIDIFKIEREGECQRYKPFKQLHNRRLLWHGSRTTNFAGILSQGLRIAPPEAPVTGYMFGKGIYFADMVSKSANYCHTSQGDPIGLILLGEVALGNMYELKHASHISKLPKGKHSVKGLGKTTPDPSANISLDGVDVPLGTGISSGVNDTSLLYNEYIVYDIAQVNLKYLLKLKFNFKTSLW", "experiment": "PARP1 L713F-nLuc/akaLuc ratio relative to DMSO control (biosensor stabilization) (fold change); higher = more PARP1 biosensor stabilization (target engagement / stabilizer), active = hit call of the paper", "details": "stock concentration (mM; final µM = stock mM x 1): 10; 24 h", "values": [{"smiles": "Nc1nc(OCc2ccc(CNC(=O)C(F)(F)F)cc2)c2[nH]cnc2n1", "note": "[PIN1 inhibitor API-1]", "PARP1 L713F-nLuc/akaLuc ratio": 1.38}, {"smiles": "COc1cc(C(=O)Nc2ccccc2-c2cn3c(CN4CCNCC4)csc3n2)cc(OC)c1OC", "PARP1 L713F-nLuc/akaLuc ratio": 0.569}, {"smiles": "Cn1cccc1/C=C1\\C(=O)NC(=O)c2ccccc21", "PARP1 L713F-nLuc/akaLuc ratio": "3.34 (active)"}, {"smiles": "C[C@H](Nc1cc(-c2cnn(C)c2)cc(Nc2cnccn2)n1)c1ccc(F)cc1", "note": "[Ilginatinib]", "PARP1 L713F-nLuc/akaLuc ratio": 0.485}, {"smiles": "CCOC(=O)CCNc1cc(N2CCc3ccccc3CC2)nc(-c2ccccn2)n1", "PARP1 L713F-nLuc/akaLuc ratio": 0.586}, {"smiles": "COc1cc(N2CCN(C)CC2)ccc1Nc1nccc(-c2cn(C)c3cnccc23)n1", "PARP1 L713F-nLuc/akaLuc ratio": 0.923}, {"smiles": "CNC(=O)c1cc(Oc2ccc(NC(=O)Nc3ccc(Cl)c(C(F)(F)F)c3)c(F)c2)ccn1", "note": "[Regorafenib (BAY 73-4506)]", "PARP1 L713F-nLuc/akaLuc ratio": 0.687}, {"smiles": "Oc1cc(O)c2cc(O)c(-c3cc(O)c(O)c(O)c3)[o+]c2c1", "note": "[Delphinidin (chloride)]", "PARP1 L713F-nLuc/akaLuc ratio": 1.09}, {"smiles": "N[C@H]1CC[C@H](N[C@@H]2C[C@H]2c2ccccc2)CC1", "note": "[Iadademstat (dihydrochloride)]", "PARP1 L713F-nLuc/akaLuc ratio": 1.06}, {"smiles": "O=C(Nc1ccc(-c2ccnc(Nc3ccc(N4CCOCC4)cc3)n2)cc1)C1CCCN1", "note": "(stereo not given)", "PARP1 L713F-nLuc/akaLuc ratio": 0.659}]}]}
